What is called AC50 is the concentration at which the activity in the assay is half-maximal.

Active and inactive are the calls of the source. Rule for the calls: active = hit-call score of the fitted dose curve at least 0.9, where 1 is the maximum; inactive = score below 0.9.

Read-out in this experiment: Early growth response protein 1 (EGR1) transcription factor, EGR1 (gene 1958)
The experiment can be described thus: LTEA_HepaRG_EGR1: Life Technologies and Expression Analysis (LTEA) Assay for Early growth response protein 1 (EGR1) transcription factor using HepaRG (AID 2283490). The following applies: mRNA level, 48 h; actives raise or lower the signal. The gist of the method: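 Differentiated human HepaRG cells in serum-free induction medium were exposed in duplicate for 48 h to eight concentrations (top 100 uM, half-log steps) in 0.5% DMSO. EGR1 mRNA was quantified by qRT-PCR, normalized to ACTB, GAPDH and POLR2A, and fitted bidirectionally versus DMSO.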
Turning to `CC(C)OC(=O)C(C)(C)Oc1ccc(C(=O)c2ccc(Cl)cc2)cc1`, the outcome was inactive. Still for that read-out and setting: as for `CCCC[C@H]1CN(CC2CCOCC2)C(=O)OC12CCN(C1(C)CCN(C(=O)c3c(C)ncnc3C)CC1)CC2`, the entry is “inactive”. On to `CCCCCCCCCCCCCCOS(=O)(=O)O`, for which the compound was called inactive. As to `OCC(CO)n1cnc(-c2ccc(F)cc2)c1-c1ccnc(Oc2ccccc2)n1`, the AC50 is 20.7 µM (active).

Turning to `CC(C)(O)c1ccc(CNC(=O)c2cccnc2Oc2ccc(F)cc2)cc1`, the outcome was inactive. On the same count and under the same terms, the entry for `Cc1cc(SC2=C(O)C[C@@](CCc3ccc(N)cc3)(C(C)C)OC2=O)c(C(C)(C)C)cc1CO` is “inactive”. Same read-out and setting: the entry for `N[C@@H](Cc1c[nH]c2ccccc12)C(=O)O` is “inactive”; for `CC(C)c1cccc(C(C)C)c1` it is “inactive”; for `CC(=O)S[C@H](C(=O)N[C@H]1Cc2ccccc2[C@H]2CCC[C@@H](C(=O)O)N2C1=O)C(C)C` it is “inactive”. Take `COc1ccc(C(=O)Nc2nc3ccccc3c(NCc3ccccc3)c2C#N)cc1`: the AC50 was 21.7 µM (active).

As to `O=C(Oc1ccccc1)c1cccc(C(=O)Oc2ccccc2)c1`, the compound was classed as inactive. On to `CN(C)C(=O)NC1(c2ccccc2)CCN(CC[C@@]2(c3ccc(F)c(F)c3)CN(C(=O)c3ccccc3)CCO2)CC1`, for which the compound was called inactive. The same measure, in the same setting: the entry for `CC(C)c1cccc(C(C)C)c1NC(=O)NS(=O)(=O)c1cc(C(C)(C)O)co1` is “inactive”; for `O=C1c2c(O)cccc2Cc2cccc(O)c21` it is “inactive”.

For `O=[Si]=O`, the outcome was inactive. Turning to `CC(N)=O`, the result was inactive. On the same count and under the same terms, the entry for `CC(C)(C)c1ccccc1` is “inactive”; for `Cc1ccc(C(C)(C)C)c(O)c1` it is “inactive”; for `c1ccc2occc2c1` it is “inactive”. Still for that read-out and setting: the entry for `COC(=O)CCC(=O)OC` is “inactive”; for `CC(=O)CC(c1ccccc1)c1c(O)c2ccccc2oc1=O` (stereo not given) it is “inactive”. `CCc1cc(C2=C(C(=O)O)N(c3ccccc3C(F)(F)F)S(=O)(=O)c3ccccc32)cc2c1OCO2`: the AC50 was 9.92 µM (active). As to `CCCCc1nc2cccnc2n1Cc1ccc(-c2ccccc2-c2nnn[nH]2)cc1`, the outcome was inactive.

As to `CCCCC(CC)CO` (stereo not given), the call was inactive. Take `CC1=C(C)S(=O)(=O)CCS1(=O)=O`: the half-maximal activity concentration (AC50) was 80.6 µM (active). As to `CCCCC(CC)COP(=O)(OCC(CC)CCCC)OCC(CC)CCCC` (stereo not given), the result was inactive. Turning to `CC(COCC(C)OC(=O)c1ccccc1)OC(=O)c1ccccc1` (stereo not given), the result was inactive. Same read-out and setting: as for `CC1(C)C(=O)NC(=O)N1CO`, the entry is “inactive”. Still for that read-out and setting: as for `CCCCCCC(CCCCCCCCCCC(=O)OCC(COC(C)=O)OC(C)=O)OC(C)=O` (stereo not given), the entry is “inactive”; as for `O=Cc1ccccc1C=O`, “inactive”.

For the origin of these results see PubChem BioAssay (EPA / NIEHS).
